Structures are written as SMILES. The panel holds about 83,000 compounds, 20% with a hit somewhere; the sample as a whole holds those more often.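 Growth was measured after 48 h exposure to one concentration of compound in 96-well plates. Values under 10 count as active.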 Values without a mark were called inactive. Active and inactive are the calls of the source.

This note sets out measurements from PubChem BioAssay (NCI).

The experiment deals with HL-60(TB) leukemia. Put plainly: NCI-60 one-dose screen, 48 h (100 = growth as untreated, 0 = no growth, -100 = all killed). The following applies: 10 µM unless noted.
In the case of `CNCc1cccc2c1OCCOCCOCCN(C)S(=O)(=O)c1ccc(cc1)-c1cnc(N)c(n1)C(=O)N2`, the growth was -37% (active).
With `CN1C(=C2C(=O)OC(C)(C)OC2=O)CCC1C(=O)NCc1ccc(Cl)cc1Cl` (stereo not given), the growth was 83.7%.
The result for `NCC(=O)NS(=O)(=O)OC[C@H]1O[C@@H](n2cnc3c(N)ncnc32)[C@H](O)[C@@H]1O` reads -9.28% (active); that for `COc1ccc(-c2nn(-c3cccc(Cl)c3)cc2/C=C2\C(=N)N(c3ccccc3)N=C2N)cc1`, 9.27% (active).
For `COc1ccc(OC)c(CCn2cncc2-c2c[nH]c3ccccc23)c1`, the growth was 80.8%.
The result for `N=C(N)c1ccc(-c2ccc(-c3ccc(Cl)cc3)o2)nc1` reads 110%; that for `O=C(/C=C/c1cccc(Nc2ccnc3cc(Cl)ccc23)c1)c1ccc(Cl)cc1`, 47.6%.
With `CCCCn1c(-c2ccc(C(=O)O/N=C(\N)c3ccc4c(c3)OCO4)cc2)nc(-c2ccccc2)c1-c1ccccc1`, the growth was -52.4% (active).
In the case of `CN(C)c1ccc(N=Cc2ccc(N3CCOCC3)cc2)cc1` it was 16.6%.
Turning to `Cc1nc([C@H]2CC[C@H]3[C@@H]4CCC5=CC(=O)CC[C@]5(C)[C@H]4CC[C@]23C)cs1`, the growth is 4.93% (active).
In the case of `O=C(Oc1cccc2ccccc12)c1ccccc1C(=O)c1ccccc1` it was -8.79% (active).
In the case of `CNCc1cccc2c1OCCOCCOCCC(C)S(=O)(=O)c1ccc(cc1)-c1cnc(N)c(n1)C(=O)N2` (stereo not given) it was -34.8% (active).
The result for `N#CC1=C(N)Oc2c(sc3c(Br)cccc23)C1c1ccccn1` (stereo not given) reads 7.5% (active); that for `CC(=O)OC1Oc2cc(C)c(C)cc2-c2oc(=O)c(-c3ccccc3)cc21` (stereo not given), -39.1% (active).
For the molecule `COc1ccc(-c2nc(SCC(C)C)nc(Nc3ccc(C)cc3)c2C#N)cc1`, the growth was 92.3%.
In the case of `COc1cc(C2CC(c3cccc(Nc4ccncc4)c3)=NN2c2cc(Cl)cc(Cl)c2)cc(OC)c1OC` (stereo not given) it was -44.7% (active); in that of `CC(C)(C)c1ccc(O)c(Br)c1`, 156%.
In the case of `Clc1nc(N2CCC[N+]3(CC2)CC[N+]2(CCCNCC2)CC3)nc(N2CCC[N+]3(CC2)CC[N+]2(CCCNCC2)CC3)n1` (stereo not given) it was 97%.
The result for `N#CN1CC[C@H](C(=O)Nc2ncc(-c3ccncc3)s2)C1` reads -28.5% (active).
Consider `N#CC1(O)CCCCC1`, for which the growth was 104%.
The result for `CNC(=O)c1cc(Oc2cccc3nc(NC(=O)Nc4ccc(F)cc4F)ccc23)ccn1` reads 81.8%.
On to `O=C(CSc1nnc(-c2cc(-c3ccccc3)nc3ccccc23)o1)c1ccc(Br)cc1`, for which the growth is 99.4%.
In the case of `CC(C)(C)OC(=O)N1C/C(=C\c2ccoc2)C(=O)/C(=C/c2ccoc2)C1` it was 87.6%; in that of `CCCCCCCCCCCCCCCCCCNC(=O)[C@H]1CSC(c2ccc(OC)c(F)c2)N1` (stereo not given in full), -60.3% (active); in that of `CCCc1cc(CCC)n2nc(N)nc2n1`, 105%.
In the case of `COc1cc(C(=O)N2CCN(C(=O)c3ccco3)CC2)c(N)cc1OCc1ccccc1` it was 99.8%.
For the molecule `Nc1cc(C(=O)O)cc(C(=O)O)c1`, the growth was 90.2%.
Consider `CNC(=O)c1cc(Oc2ccc3nc(NC(=O)Nc4ccc(CN5CCOCC5)c(C(F)(F)F)c4)sc3c2)ccn1`, for which the growth was 17.1%.
In the case of `Cc1cc(C)c(S(=O)(=O)/N=c2/n(-c3ccccc3)nc3n2CCN3C2=NCCN2)c(C)c1` it was 82.8%; in that of `COC(=O)c1c2c(c(C)[n+]([O-])c1C)C(=O)C(NCc1cccc(Cl)c1)=CC2=O`, -56.1% (active).
Consider `O=S1(=O)N(CCNc2nccc(-c3c(-c4cccc(O)c4)nc4sccn34)n2)CCN1Cc1ccccc1`, for which the growth is 91.8%.
For `CCOC(=O)C1=C(C)N=C2SC=C(c3ccc(F)cc3)N2[C@H]1c1cn(-c2ccccc2)nc1-c1ccc(Cl)cc1`, the growth was 88.3%.
The result for `CC(C)C[C@H](NC(=O)Cn1ccc2ccccc2c1=O)B(O)O` reads 27.9%; that for `COc1cc(-c2nn(-c3ccc(NC(=O)Nc4cc(C(F)(F)F)cc(C(F)(F)F)c4)cc3)cc2-c2ccncc2)ccc1Cl`, 4.78% (active); that for `COC(=O)/C=C1\Sc2cc(F)ccc2NC1=O`, 97.7%.
Turning to `COc1cc(NC(N)=NCC(C)(C)COc2ccc(C(F)(F)F)cc2)cnc1C#N`, the growth was 24.7%.
Turning to `NC1[C@H](c2c[nH]c3ccccc23)c2c([nH]c3ccccc23)[C@H]1c1c[nH]c2ccccc12` (stereo not given in full), the growth is 119%.
The result for `O=[N+]([O-])c1cccc(N=NNc2cccc([N+](=O)[O-])c2)c1` reads 79.9%.
The result for `O=C1CC(c2ccc(O)c(O)c2)Oc2cc(O)c([C@@H]3O[C@H](CO)[C@@H](O)[C@H](O)[C@H]3O)c(O)c21` (stereo not given in full) reads 99.6%; that for `NC(=Nc1nc(-c2ccccn2)cc2ccccc12)c1ccccn1`, -30.6% (active).
